Bioassay records from PubChem BioAssay.
Pf apPOL block = Pf-apPOL DNA polymerase inhibition. Recombinant Pf-apPOL, molecular beacon fluorescence, 1.5 h. inhibition, % at 10 µM. hit rate 0.25% among 210,000
mHTT CaM bind = mHTT-calmodulin interaction abrogation; P42858; inhibition, % at 15 µM; AID 1671202; AlphaScreen His-mHTT/GST-CaM binding, luminescence; hit rate 3.6% among 190,000;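 further: 0% = both proteins with DMSO and 100% = one protein alone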
Starred values were filed as active, the others as inactive; nt = no result shown. Only a selection was taken, and hits are over-represented in it overall. No stated cut-off is given here; in the data, active means inhibition above about 50%; inactive means the rest.

SMILES	Pf apPOL block	mHTT CaM bind
O=c1oc(-c2cccc([N+](=O)[O-])c2)nc2ccc(Cl)cc12	3.6	-2.0
CN(C)c1ccc(NC2=C(n3nnc4ccccc43)C(=O)c3ccccc3C2=O)cc1	-8.7	51.0*
COc1ccc(CNC(=O)NCC2(c3ccccc3)CCOCC2)cc1OC	-6.4	-12.3
CC1CCCCN1c1nc(Cl)nc(N2CCCCC2C)n1 (stereo not given)	8.0	100.0*
CCCC1c2cccn2CCN1C(=O)Nc1ccc(F)cc1 (stereo not given)	-5.2	9.2
CCOC(=O)C(C#N)=CN=C(NN=C(C)c1cc2ccccc2o1)SC	-10.1	nt
CC1(C)Oc2ccccc2C2CC(c3cccs3)=NN21 (stereo not given)	-5.2	50.0
COc1ccc(N2CCN(C(=O)C(C)C)C(C)C2=O)cc1 (stereo not given)	2.8	-1.7
Cc1ccc(S(=O)(=O)N2CCC(=O)N(CCOCc3cccc(C(F)(F)F)c3)CC2)cc1	-1.4	7.4
Cc1ccc(N2CCN(C(=O)c3ccc(F)cc3)C(C)C2=O)cc1 (stereo not given)	-5.2	-3.3
COc1cc(NCc2cc(I)c(O)c(OC)c2)cc(OC)c1	-3.3	88.8*
Cc1cccc(N2CCN(Cc3ccc(-c4ccccc4[N+](=O)[O-])o3)CC2)c1C	3.2	59.4*
Cc1ccc([C@H]2C[C@H](n3cc(C4CC4)nn3)[C@@H](O)CN2CC2CCCCC2)cc1	-6.4	30.0
Cc1ccc(NS(=O)(=O)c2cc3n(c2)CCCNC3=O)cc1	2.8	-4.4
CCOc1ccc2c(c1)-c1c(ssc1=S)C(C)(C)N2C	nt	96.7*
COc1cc(S(=O)(=O)N2CCN(c3ccc(C)c(C)c3)CC2)c(OC)cc1Br	0.9	59.3*
Cc1cc(O)c(C(C)(C)C)cc1Sc1cc(C(C)(C)C)c(O)cc1C	nt	100.3*
O=[N+]([O-])c1cccc(-c2ccc(CN3CCN(c4ccccc4)CC3)o2)c1	-1.1	56.0*
C=CCc1cccc(C=Nc2ccc(Br)cc2)c1O	-3.4	1.0
COc1ccc(CCC(=O)NCCCOc2cccc3cccnc23)cc1	-4.7	2.0
NS(=O)(=O)c1cc(C(=O)Nc2ccccc2[N+](=O)[O-])ccc1Cl	2.0	-1.0
O=[N+]([O-])c1ccccc1-c1ccc(/C=C/c2ccncc2)o1	6.0	69.0*
CCCCC(=O)NC(c1cccs1)c1cc([N+](=O)[O-])c2cccnc2c1O (stereo not given)	8.6	96.0*
Cc1ccccc1OCC(=O)Nc1ccc(F)cc1	0.3	-18.7
CCOc1ccc(NC(=O)C2CC(=O)N(CCc3c[nH]c4ccc(F)cc34)C2)cc1 (stereo not given)	0.8	16.2
SMILES	Pf apPOL block	mHTT CaM bind
O=C(c1ccco1)N1CCCC(c2ccnc(Nc3ccccc3)n2)C1 (stereo not given)	-3.6	21.9
COc1ccc(Nc2nnc(-c3ccc(C(=O)NCCO)cc3)c3ccccc23)cc1	-4.0	1.8
COC(CNC(=O)C(=O)NCC1COC2(CCCCC2)O1)OC (stereo not given)	3.0	-3.0
CCOc1ccc(N=C(NN)c2ccc3ccccc3n2)cc1	-7.3	55.5*
COc1ccc(Nc2nc(-c3sc(C)nc3C)cs2)cc1	-4.4	52.0*
O=C(NC1CCCC1)c1ccc2c(c1)NC(=O)C(N1CCOCC1)S2 (stereo not given)	-12.4	2.0
COc1cccc(CNC(=O)c2cnn3c(C)c(Cc4ccc(Cl)cc4)c(C)nc23)c1	-6.0	-5.0
Cn1nc(C(=O)NCc2ccccc2)c2c1CCN(C(=O)c1ccc(F)cc1)C2	2.6	18.8
Cc1ccc(-c2csc(/C(C#N)=C/c3ccco3)n2)cc1	52.8*	-9.9
COc1ccc(OC)c(C2N(c3ccc(Cl)c(Cl)c3)C(=O)C3CCCN32)c1 (stereo not given)	-2.1	100.1*
CCc1ccc(CNC(=O)c2ccc3[nH]c4c(c3c2)CN(C(C)=O)CC4)cc1	-12.7	40.8
COc1ccc(-c2c(C)c3ccc(O)c(CN(C)C)c3oc2=O)c(OC)c1	1.1	-1.1
C=CCNC(=O)NN=c1cc(C)c2cc3c(cc2o1)OC1(CCCCC1)CC3	-5.7	2.0
Cc1nc(C)c(-c2nnc(NC(=O)C3CC(=O)N(c4ccc(F)cc4)C3)o2)s1 (stereo not given)	-0.7	96.8*
Cc1cccc(CNC(=O)c2nn(C)c3c2CN(C(=O)c2c(F)cccc2F)CC3)c1	-6.6	-7.9
Cc1cc(N2CCN(C(=O)c3ccccc3)CC2)nc(-c2cccc(F)c2)n1	4.5	18.3
CCOc1cc(C(=O)Nc2cc(-c3nc4ccccc4o3)ccc2C)cc(OCC)c1OCC	6.1	-2.2
CCOc1ccc(NC(=O)CN(c2cccc(OC)c2)S(C)(=O)=O)cc1	2.3	1.5
O=C(O[C@@H]1C[C@H]2C[C@@H]1[C@H]1CCCCN1C2=O)N1CCN(c2ccccc2)CC1	-5.2	-3.5
Cc1nc2c(C(=O)NC3CCCCC3C)c[nH]n2c(=O)c1Cc1ccccc1F (stereo not given)	0.2	47.0
CCN(CC)c1ccc(NS(=O)(=O)c2cccc3nsnc23)c(C)c1	-3.9	54.0*
CCc1ccc(N(CC(=O)N2CCCC2)S(=O)(=O)c2ccccc2)cc1	4.6	-2.5
Cc1noc(C)c1C1CCCN1Cc1cc(Cl)ccc1O (stereo not given)	3.9	-8.3
CC(C)n1cc2cc(C(=O)N(C)Cc3ccccc3)sc2c1	0.6	86.2*
CN1CCN(c2ccc3c(c2)Oc2ccccc2CN(Cc2cn(Cc4ccc(C(F)(F)F)cc4)nn2)S3(=O)=O)CC1	-5.7	72.4*
SMILES	Pf apPOL block	mHTT CaM bind
OC(COc1ccc(I)cc1)Cn1cnc2ccccc21 (stereo not given)	-4.0	86.5*
Cn1c(C(=O)NC2CC2)cc2c1CCN(Cc1cccc(F)c1)C2	-4.1	25.7
Cc1ccc(-c2nc(C=Nc3ccc(C)cc3C)c(O)o2)cc1	0.9	21.0
Clc1ccccc1CSc1nc(NCc2ccco2)c2ccccc2n1	-3.6	19.0
O=C(c1ccccc1)c1cc(F)c(N2CCOCC2)cc1Cl	16.1	-15.0
O=C1C=CC(=O)N1c1cc(Cl)ccc1Oc1ccccc1	-2.2	35.0
Cc1ccc(C(N)=NC(=NS(=O)(=O)c2ccccc2)c2ccccc2)cc1	2.0	5.0
O=C(NCc1ccc2[nH]c3c(c2c1)CCCC3)C12CC3CC(CC(C3)C1)C2	-6.1	98.2*
O=C1CCC[C@H]2C[C@H](NCCc3ccncc3)CC[C@]23CCCN13	-8.4	77.0*
O=C(Nc1cccc(Cl)c1)Nc1cccc2cccnc12	-5.0	-1.7
Clc1ccc(Cc2nc(-c3cccc(-c4ccn[nH]4)c3)no2)cc1	2.2	90.9*
O=[N+]([O-])c1ccc(O)c(C=Nc2nc3c(O)cccc3s2)c1	-4.8	13.0
